NIH3T3 tox: cytotoxic compounds in NIH 3T3 cells. Potency, µM (titrated, usually from 96.7 µM), for the others: at the top dose activity change, negative = cytotoxicity, most hits filed as inhibitors. NIH 3T3 viability, CellTiter-Glo ATP luminescence, 48-72 h. actives 4.3% (n = 94,000); note: nearly all actives have a fitted effect of over 55% in size
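ATP-dependent luminescence (CellTiter-Glo) served as the viability signal for NIH 3T3 cells treated with compound for 48 or 72 hr at 37 °C.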
SNCA expr inhib: inhibitors of alpha-synuclein (SNCA) gene expression; HEK-293 SNCA-luciferase knock-in, luminescence, 24 h; Potency, µM (top dose mostly 57.2 µM), inactives show top-dose activity change, negative = inhibition, most hits filed as inhibitors; actives 0.17% (n = 140,000);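 note: plate controls were DMSO cells for no effect and cell-free wells for full effect; nearly all actives have a fitted effect of over 45% in size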
SNCA viab count: reduces viability of HEK-293 SNCA reporter cells; HEK-293-SNCA-luc viability, GF-AFC fluorescence, 24 h; actives 0.12% (n = 150,000); Potency, µM (top dose mostly 57.1 µM), without a hit: top-dose activity change, negative = cytotoxicity, actives largely listed as cytotoxic;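 note: 0% = DMSO-treated cells and -100% = medium-only wells without cells; nearly all actives have a fitted effect of over 30% in size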
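HEK-293-SNCA-luc cells (1500/well) plated 24 h, then exposed 24 h to a dilution series; GF-AFC added 30 min at 37C, fluorescence 405/540 nm; normalised to medium-only and DMSO wells, Hill fit.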
hNpr1 antagonist: blocks ANP-stimulated signaling of human Npr1 receptor. HEK293 hNpr1 GloSensor cGMP, ANP-stimulated luminescence. Potency, µM (highest dose often 46.3 µM), without a hit: at the highest dose activity change, negative = inhibition, usual class: inhibitors. actives 1.6% (n = 76,000); calls by dose curve; note: nearly all actives have a fitted effect of over 60% in size
Target sequence (P16066 whole entry, looked up): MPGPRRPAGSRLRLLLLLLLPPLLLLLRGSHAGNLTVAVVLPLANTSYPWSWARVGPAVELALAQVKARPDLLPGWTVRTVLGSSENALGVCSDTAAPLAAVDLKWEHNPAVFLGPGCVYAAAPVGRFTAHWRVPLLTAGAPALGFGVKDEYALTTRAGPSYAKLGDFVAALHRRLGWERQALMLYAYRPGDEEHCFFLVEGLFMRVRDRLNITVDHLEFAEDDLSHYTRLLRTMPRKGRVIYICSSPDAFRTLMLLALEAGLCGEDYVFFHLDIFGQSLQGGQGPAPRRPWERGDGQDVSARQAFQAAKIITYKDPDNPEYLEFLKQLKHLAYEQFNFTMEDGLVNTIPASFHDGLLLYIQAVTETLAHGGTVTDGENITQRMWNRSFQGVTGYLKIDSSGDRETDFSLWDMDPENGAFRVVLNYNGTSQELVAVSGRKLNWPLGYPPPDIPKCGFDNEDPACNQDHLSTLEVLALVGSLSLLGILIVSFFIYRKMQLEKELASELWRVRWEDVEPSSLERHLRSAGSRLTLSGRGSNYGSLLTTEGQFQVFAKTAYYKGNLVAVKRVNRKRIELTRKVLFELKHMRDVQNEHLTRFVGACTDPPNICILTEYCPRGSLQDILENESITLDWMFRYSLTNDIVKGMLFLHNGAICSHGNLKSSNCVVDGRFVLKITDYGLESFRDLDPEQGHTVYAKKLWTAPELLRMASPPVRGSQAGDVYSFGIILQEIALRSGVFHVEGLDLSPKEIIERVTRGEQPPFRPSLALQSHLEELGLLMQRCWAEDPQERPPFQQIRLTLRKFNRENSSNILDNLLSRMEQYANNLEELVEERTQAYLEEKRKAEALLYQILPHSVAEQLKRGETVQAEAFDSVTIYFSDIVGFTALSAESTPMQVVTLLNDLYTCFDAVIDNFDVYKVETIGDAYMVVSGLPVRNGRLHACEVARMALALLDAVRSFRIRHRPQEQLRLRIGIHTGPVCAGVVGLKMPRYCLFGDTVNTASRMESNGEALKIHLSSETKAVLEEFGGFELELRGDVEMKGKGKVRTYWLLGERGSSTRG
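HEK293 cells stably expressing human Npr1 and cGMP GloSensor pGS-40F, loaded 2 h with 2% GloSensor reagent, given compound 30 min at room temperature. Luminescence read before and 20 min after 0.1 nM hNppA.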
Luciferase inh: blocks purified firefly luciferase enzyme activity. purified P. pyralis luciferase, luminescence, biochemical. P08659. AID 1347043. actives 2.5% (n = 76,000). Potency, µM (top dose mostly 115 µM), usual class: inhibitors; note: nearly all actives have a fitted effect of over 65% in size
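Luminescence read by CCD imaging after purified firefly luciferase (10nM final) was added to substrate buffer holding 10uM D-luciferin and 10uM ATP, pH 7.5, pre-dosed with compound.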
HEK cytotox: cytotoxic compounds in HEK 293 cells; HEK 293 viability, ATP luminescence (CellTiter-Glo), 48-72 h; Potency, µM (titrated, usually from 115 µM), for inactives: top-dose activity change, negative = cytotoxicity, most hits filed as inhibitors; actives 6.6% (n = 94,000); note: nearly all actives have a fitted effect of over 60% in size
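Pintool-delivered compounds were incubated with HEK 293 cells (250 cells/well) at 37 degree Celsius for 48 or 72 hr. ATP-dependent luminescence (CellTiter-Glo) then reported remaining viable cells.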
Numbers without * were called inactive; i = inactive; ? = inconclusive; nt = no result shown; ! = not confirmed by another sample; [ ] = remark or other dose. An excerpt weighted towards active compounds, which were near 7.4% of everything screened. Unless noted, calls come from the whole dose curve; as a rule, active = well fitted curve in the direction sought with a large enough effect; inconclusive = small, poorly fitted or top-dose-only effect, or another doubt; inactive = no such curve, though single readings can be large; an effect the other way counts as inactive or inconclusive. Unless noted, % is set by controls: 0 for no effect and ±100 for the full control effect; potency is the fitted concentration of half-maximal effect.

SMILES	NIH3T3 tox	SNCA expr inhib	SNCA viab count	hNpr1 antagonist	Luciferase inh	HEK cytotox
CC(=O)N1CCC(C2CCN(C(=O)CN3CCOCC3)C2)CC1 (stereo unspecified)	-19%	16%	21%	nt	nt	i
O=C1CCN(C(=O)COc2ccc(F)cc2)CCCC(c2nc(-c3cccnc3)no2)CCN1 (stereo unspecified)	-18%	46%	9%	0%	i	-4%
O=C(NCCCc1ccccc1)c1cc(-c2ccccc2)c2nncn2n1	?	16%	-2%	nt	nt	45µM*
COC(=O)N1CCC(C(=O)N2CCC(c3nc4ncccc4[nH]3)CC2)C1 (stereo unspecified)	?	?	2%	nt	nt	35µM*
COc1ccc(-c2cc(N3CCN(C(=O)c4c[nH]c5ccccc45)CC3)n[nH]2)cc1	25µM*	?	-9%	0%	i	?
COc1ccccc1-c1cccc(C(=O)N2CCN(C(C)=O)CC2)c1	-28%[138 µM]	1%[87.6 µM]	10%[12.5 µM]	nt	nt	-20%[172 µM]
CN(C(=O)c1ccc2nc(-c3ccc(F)cc3)cn2c1)C1CCOCC1	-9%	44%	-2%	6%	32µM*	?
O=C(NCCN1CCOCC1)c1cc(-c2cc(Cl)cc(Cl)c2)c2nncn2n1	-19%	-3%	4%	nt	nt	2%
CCCN(C)c1nccnc1OC1CCN(C(=O)c2ccoc2)C1 (stereo unspecified)	-28%	182%	7%	-7%	14µM*	?
Cc1ccc(C(=O)N2CCc3nc(-c4ccc(Cl)cc4)nc(-c4ccccc4)c3C2)cc1	?	17%	3%	0%	?	50µM*!
O=C(c1ccc(C(F)(F)F)cc1)N1CCCN(c2ccnc3ccnn23)CC1	?	-23%	-6%	nt	nt	22µM*
COc1ccccc1Cn1c(=O)c(C(=O)N2CCC(Cc3ccccc3)CC2)nc2cccnc21	?	10%	-5%	nt	nt	?
O=C(c1ccc(C(F)(F)F)cc1)N1CCCN(c2ccc3nnc(C4CC4)n3n2)CC1	-30%	nt	nt	nt	nt	-7%
CCOc1ccc(NC(=O)c2cc(-c3ccc[nH]3)n[nH]2)cc1	1%	13%	-11%	3%	7.1µM*	6%
Cc1ccccc1C(=O)N1CCCN(c2ccc3nnc(C4CC4)n3n2)CC1	-11%	nt	nt	nt	nt	4%
O=C(OCc1ccccc1)N1CCOCC12CCN(Cc1ccc(F)cc1)CC2	?	-29%[87.6 µM]	?	-12%[70.6 µM]	i	71µM*
COc1cc(NC(=O)c2cc3c(N4CCCC4)nc(C)cn3n2)cc(OC)c1OC	?	7%	-21%	0%	i	45µM*
Cc1ccc(-c2ncc(C(=O)N3CCC(Nc4ncccn4)CC3)c(=O)[nH]2)cc1	1%	-19%	17%	0%	i	i
CN(C)c1cccc(C(=O)NC2CCCN(c3cc(-c4ccc(F)cc4)[nH]n3)C2)c1 (stereo unspecified)	?	27%	?	-10%	16µM*	?
CC1=NS(=O)(=O)N(C)C=C1C(=O)OCc1nc(-c2ccccc2Cl)no1	-22%	11%	15%	-8%	i	?
Cc1ccc(-c2ccccc2CN2CCN(C(=O)Nc3ccccc3)CC2)cc1Cl	?	-1%	-1%[12.5 µM]	nt	nt	32µM*
COc1ccc(CNC(=O)c2cc3cc(OC)ccc3oc2=O)cc1	nt	-17%	-14%	nt	nt	nt
C/C=C/C[C@@H](C)[C@@H](O)[C@H]1C(=O)N[C@@H](CC)C(=O)N(C)CC(=O)N(C)[C@@H](CC(C)C)C(=O)N[C@@H](C(C)C)C(=O)N(C)[C@@H](CC(C)C)C(=O)N[C@@H](C)C(=O)N[C@H](C)C(=O)N(C)[C@@H](CC(C)C)C(=O)N(C)[C@@H](CC(C)C)C(=O)N(C)[C@H](C(C)C)C(=O)N1C	nt	nt	-27%[23.9 µM]	nt	nt	nt
Cc1cccc(-c2cccc(CN3CCC(NC(=O)C(C)(C)C)CC3)c2)c1	?	-3%	0%	nt	nt	45µM*
Cc1cc(C(F)(F)F)nn1CC(=O)NCCc1ncc(C)n1C(C)C	0%	36%	1%	nt	nt	i

Screening data as filed in PubChem BioAssay.
